Structures are written as SMILES. ± gives the standard deviation of the averaged measurements.

The test system of assay [1] is MDA-MB-231. The assay is described as follows: cell viability relative to vehicle unstimulated control (fraction); higher = more viable cells. The following applies: pre-treatment time: 18 h then 24 h IFNg/TNF.
For assay [2], the system named is MDA-MB-231. The assay can be described thus: kynurenine production, fold change vs DMSO IFNg/TNF control; higher = more kynurenine produced (less inhibition). The following applies: pre-treatment time: 18 h then 24 h IFNg/TNF. The essentials:
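MDA-MB-231 cells (7 × 10^4/well, 96-well plates, seeded 24 h earlier) were pre-treated 18 h with each natural product in 0.1% DMSO, then stimulated 24 h with IFNγ (1 U/ml) and TNF (6.25 ng/ml) at 37°C. Supernatant kynurenine was read at 492 nm after trichloroacetic acid and p-dimethylaminobenzaldehyde treatment, against 0–100 μM standards. Kynurenine production is the fold change over cytokine-stimulated vehicle wells on the same plate, averaged over duplicate plates in the first screening round.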
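Wherever cell viability relative to vehicle unstimulated control is given: viability of the cells left after supernatant collection, read with Deep Blue dye added for 4 h, as absorbance at 570 nm minus 600 nm.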

For the molecule `CC(C)=CCC/C(C)=C/CC/C(C)=C/CC/C=C(\C)CC/C=C(\C)CCC=C(C)C` [Squalene] (compound dose: 10 uM), in assay [1], the cell viability was 0.914 ± 0.13. Besides, the kynurenine production in assay [2] came to 0.887 ± 0.027.

For `CC1(C)CC[C@]2(C(=O)O)CC[C@]3(C)C(=CC[C@@H]4[C@@]5(C)CCC(=O)C(C)(C)[C@@H]5CC[C@]43C)[C@@H]2C1` [Oleanonic acid] (compound dose: 10 uM), the cell viability in assay [1] worked out at 0.957 ± 0.031. In addition, the kynurenine production in assay [2] is 1.136 ± 0.0017.

Consider `C[C@H]1[C@H](OC(=O)CCC(=O)O)O[C@@H]2O[C@@]3(C)CC[C@H]4[C@H](C)CC[C@@H]1[C@@]24OO3` [Artesunate] (compound dose: 10 uM), for which, in assay [1], the cell viability was 0.909 ± 0.13. The kynurenine production in assay [2] is 0.421 ± 0.04.

Take `COC(=O)[C@@H]1C[C@@]23C4=C(CC[C@@H]5CN6C[C@@H](C)[C@@H](C[C@@H](OC(C)=O)[C@@]52COC(C)=O)[C@]63O)CC[C@@H]41` [Yuzurimine] (compound dose: 10 uM): the cell viability in assay [1] stood at 1.04 ± 0.029. Moreover, the kynurenine production in assay [2] is 0.756 ± 0.07.

Consider `C[C@H](CC[C@@H](O[C@@H]1O[C@H](CO[C@@H]2O[C@H](CO)[C@@H](O)[C@H](O)[C@H]2O)[C@@H](O)[C@H](O)[C@H]1O)C(C)(C)O)[C@H]1CC[C@@]2(C)[C@@H]3CC=C4[C@@H](CC[C@H](O[C@@H]5O[C@H](CO)[C@@H](O)[C@H](O)[C@H]5O)C4(C)C)[C@]3(C)[C@H](O)C[C@]12C` [Mogroside III] (compound dose: 10 uM), for which the cell viability in assay [1] was 0.857 ± 0.018. Besides, in assay [2], the kynurenine production worked out at 0.997 ± 0.13.

On to `C=C(C)[C@@H]1CC[C@]2(C=O)CC[C@]3(C)[C@H](CC[C@@H]4[C@@]5(C)CC[C@H](O)C(C)(C)[C@@H]5CC[C@]43C)[C@@H]12` [Betulinaldehyde] (compound dose: 10 uM), for which, in assay [1], the cell viability worked out at 1.005 ± 0.0091. Moreover, in assay [2], the kynurenine production is 0.697 ± 0.12.

Turning to `O=C1O[C@H]2[C@@H]3OC(=O)c4cc(O)c(O)c(O)c4-c4c(O)c(O)c5oc(=O)c6c(c(O)c(O)c7oc(=O)c4c5c76)-c4c(cc(O)c(O)c4O)C(=O)OC[C@H]3OC(O)[C@@H]2OC(=O)c2cc(O)c(O)c(O)c2-c2c1cc(O)c(O)c2O` (mixture of isomers) [Punicalagin] (compound dose: 10 uM), the cell viability in assay [1] amounted to 1.001 ± 0.0011. The kynurenine production in assay [2] came to 0.1 ± 0.0087.

Consider `CC1(C)CC[C@]2(C(=O)O[C@@H]3O[C@H](CO)[C@@H](O)[C@H](O)[C@H]3O)CC[C@]3(C)C(=CC[C@@H]4[C@@]5(C)CC[C@H](O[C@@H]6O[C@H](C(=O)O)[C@@H](O)[C@H](O)[C@H]6O[C@H]6OC[C@@H](O)[C@H](O)[C@H]6O)C(C)(C)[C@@H]5CC[C@]43C)[C@@H]2C1` [Pseudoginsenoside RT1] (compound dose: 10 uM), for which the cell viability in assay [1] is 0.9758 ± 0.0023. In assay [2], the kynurenine production is 0.988 ± 0.14.

Regarding `C[C@@H]1O[C@@H](O[C@H]2[C@H](O[C@H]3CC[C@@]4(C)[C@@H](CC[C@]5(C)[C@@H]4CC=C4[C@@H]6CC(C)(C)CC[C@]6(C(=O)O)CC[C@]45C)[C@]3(C)CO)OC[C@H](O)[C@@H]2O)[C@H](O)[C@H](O)[C@H]1O` [alpha-Hederin] (compound dose: 10 uM), in assay [1], the cell viability came to 0.932 ± 0.067. Also, in assay [2], the kynurenine production amounted to 0.875 ± 0.14.

For the molecule `C=C1CC[C@@H]2[C@](C)(CO[C@@H]3O[C@H](CO)[C@@H](O)[C@H](O)[C@H]3O)CCC[C@@]2(C)[C@@H]1CCC1=CCOC1=O` [Neoandrographolide] (compound dose: 10 uM), the cell viability in assay [1] turned out to be 0.953 ± 0.034. The kynurenine production in assay [2] came out at 0.893 ± 0.012.

For `CC(C)=CCC[C@](C)(O[C@@H]1O[C@H](CO)[C@@H](O)[C@H](O)[C@H]1O)[C@H]1CC[C@]2(C)[C@@H]1[C@H](O)C[C@@H]1[C@@]3(C)CC[C@H](O)C(C)(C)[C@@H]3CC[C@]12C` [Ginsenoside C-K] (compound dose: 10 uM), the cell viability in assay [1] came to 0.969 ± 0.016. In addition, the kynurenine production in assay [2] is 0.912 ± 0.14.

With `C[C@H](CC[C@@H](OC[C@@H]1O[C@H](OC[C@H]2O[C@@H](O)[C@H](O)[C@@H](O)[C@@H]2O)[C@@H](O)[C@H](O)[C@H]1O)C(C)(C)O)[C@H]1CC[C@@]2(C)[C@@H]3CC=C4[C@@H](CC[C@H](O)C4(C)C)[C@]3(C)[C@H](O)C[C@]12C` [Mogroside IIA1] (compound dose: 10 uM), the cell viability in assay [1] amounted to 1.22 ± 0.15. Further, the kynurenine production in assay [2] was determined as 1.07 ± 0.13.

Turning to `C[C@@]12C[C@H](c3ccoc3)O[C@@]13C[C@H](OC3=O)[C@H]1[C@H]2C[C@@H]2C[C@H]1C(=O)O2` [Diosbulbin B] (compound dose: 10 uM), the cell viability in assay [1] came to 0.78 ± 0.24. Also, in assay [2], the kynurenine production was determined as 0.779 ± 0.13.

As to `CC1(C)CC[C@]2(C(=O)O[C@@H]3O[C@H](CO)[C@@H](O)[C@H](O)[C@H]3O)CC[C@]3(C)C(=CC[C@@H]4[C@@]5(C)CC[C@H](O[C@@H]6O[C@H](C(=O)O)[C@@H](O)[C@H](O)[C@H]6O)C(C)(C)[C@@H]5CC[C@]43C)[C@@H]2C1` [Chikusetsusaponin Iva] (compound dose: 10 uM), in assay [1], the cell viability is 0.986 ± 0.01. The kynurenine production in assay [2] came out at 0.788 ± 0.14.

In the case of `C=C1[C@H](OC(=O)c2cccnc2)C[C@H]2[C@@H](/C=C(\C)C(=O)[C@@]3(OC(C)=O)C[C@H](C)[C@H](OC(=O)c4ccccc4)[C@@H]3[C@H]1OC(C)=O)C2(C)C` [Euphorbia factor L9] (compound dose: 10 uM), in assay [1], the cell viability turned out to be 1.07 ± 0.095. Also, the kynurenine production in assay [2] was 0.226 ± 0.028.

In the case of `C=C1CC[C@@H]2[C@](C)(COC(=O)CCC(=O)O)[C@H](OC(=O)CCC(=O)O)CC[C@@]2(C)[C@@H]1/C=C/C1=CCOC1=O` [Dehydroandrographolide succinate] (compound dose: 10 uM), in assay [1], the cell viability turned out to be 0.898 ± 0.11. The kynurenine production in assay [2] stood at 1.2 ± 0.089.

For `C/C=C(/C)C(=O)O[C@H]1[C@H](OC(C)=O)[C@]2(CO)[C@H](O)C[C@]3(C)C(=CC[C@@H]4[C@@]5(C)CC[C@H](O[C@@H]6O[C@H](C(=O)O)[C@@H](O[C@@H]7O[C@H](CO)[C@@H](O)[C@H](O)[C@H]7O)[C@H](O)[C@H]6O[C@@H]6O[C@H](CO)[C@@H](O)[C@H](O)[C@H]6O)[C@](C)(CO)[C@@H]5CC[C@]43C)[C@@H]2CC1(C)C` [Escin IB] (compound dose: 10 uM), the cell viability in assay [1] came out at 0.915 ± 0.022. In addition, the kynurenine production in assay [2] amounted to 0.801 ± 0.012.

The record behind these values is the supplement of paper PMC13094657.
